Drawing on PubChem BioAssay (NCI), this text covers growth for 20 compounds.

About 83,000 compounds went through this panel and 20% of them were active in at least one assay; those are over-represented in the sample as a whole.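 Cells were grown in 96-well plates and exposed to the test compound at a single concentration for 48 hours; results are reported as percent growth, with values below 10 considered active.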 Unmarked numbers belong to inactive results. Activity calls are given as the source filed them.

The assay concerns K-562 leukemia. Nature of the assay: NCI-60 one-dose screen, 48 h (100 = growth as untreated, 0 = no growth, -100 = all killed). As to conditions: 10 µM.
Turning to `C=CC(=O)OCCCCCCCC`, the growth is 103%.

On to `CCOC(=O)CNN`, for which the growth was 79.5%. As for `NNc1ccccc1C(=O)O`, the growth is 108%. Consider `CCOC(=O)C1=C(Nc2ccc(Br)cc2)C(=O)N(CC)C1`, for which the growth was 106%. For the compound `Cc1cc(C(O)(c2ccc(Nc3ccccc3)cc2)c2ccc(Nc3ccc(S(=O)(=O)O)cc3)cc2)ccc1N` (stereo not given), the growth is 8.74% (active). As for `CC1(c2ccccc2)NC(=O)NC1=O` (stereo not given), the growth is 103%. On to `C=CC[N+](C)(C)C`, for which the growth was 102%. For the compound `O=C1N(C[P+](c2ccccc2)(c2ccccc2)c2ccccc2)CCCN1C[P+](c1ccccc1)(c1ccccc1)c1ccccc1`, the growth is 93.9%. As to `Brc1cnc2ccccc2c1`, the growth is 107%. For `Nc1ccc(N)c([N+](=O)[O-])c1`, the growth is 98.7%.

With `CSC[C@H](NC(=O)COc1cccc2cnccc12)C(=O)NC(Cc1ccccc1)C(O)C(=O)N1CSC[C@H]1C(=O)NC(C)(C)C` (stereo not given in full), the growth is 107%. On to `OC(c1ccccn1)C(O)c1ccccn1` (stereo not given), for which the growth is 96.8%. For the compound `CCNCCCCNCCCCNCCCCNCCCCNCC`, the growth was 61%. With `NC(=S)CN1CCOCC1`, the growth was 97.7%. As for `CC(C)=CC(=O)OC(=O)C=C(C)C`, the figure is 99.1%; as for `COc1ccc(C(O)c2ccccc2)cc1` (stereo not given), 88.5%.

Consider `N#CC(=Nc1cccc(F)c1)C1=C(O)c2ccccc2C1=O`, for which the growth was 84.4%.

For the compound `COC(=O)c1ccc(NC(=O)CCl)cc1`, the growth was 70.9%. `O=C(O)CCC(NC(=O)OCc1ccccc1)C(=O)O` (stereo not given): the growth is 96.6%. `Cc1cc(C)cc(NCCC#N)c1`: the growth is 102%.
